# Records with an inconclusive call do not appear. The source made the active and inactive calls. Calls follow the shape of the dose curve; as a rule, active = well fitted cell-killing curve with a large enough effect; inconclusive = small, poorly fitted or top-dose-only effect, or effect the other way; inactive = no such curve, though single readings can be large or run the other way.
# Experiment: Viability qHTS for spleen associated tyrosine kinase inhibitor (SYKi) drug resistant MV4-11 cells (AID 1963824); also: nearly all actives have a fitted effect of over 35% in size
# Settings: SYKi-resistant MV4-11 viability, CellTiter-Glo, 72 h; series mostly up to 45 µM; viability, % of control: at the top concentration
# Outline: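 SYK inhibitor-resistant MV4-11 AML cells, 500 per well, added to predispensed compounds and incubated 72 hr at 37 C, 5% CO2. Viability measured by CellTiter-Glo luminescence after 10 min at room temperature.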
# Potency is read from the fitted curve at half-maximal effect.
Structure (SMILES),Potency,"viability, % of control"
C=C1C(=O)OC2CC(C)C(CCC(C)O)=CCC12 (stereo unspecified),7.31 µM (active),–
C=C(C(=O)O)C1CCC(C)C2CCC(=O)OC2(C)C1 (stereo unspecified),20.6 µM (active),–
COc1cc(CNC(=O)CCCC/C=C/C(C)C)ccc1O,18.4 µM (active),–
O=C(Nc1ccc(Cl)cc1)Nc1cccc(-c2cccc(N3CCCC3)n2)c1,14.6 µM (active),–
COc1cc2ncnc(Nc3ccc(NC(=O)c4ccccc4)cc3)c2cc1OC,4.61 µM (active),–
CC(=O)N[C@H](Cc1c[nH]c2ccccc12)C(=O)OCc1cc(C(F)(F)F)cc(C(F)(F)F)c1,23.1 µM (active),–
CC(=O)O[C@@H]1[C@@H](OC(C)=O)[C@H](C)O[C@@H](O[C@H]2[C@@H]3C=CO[C@@H](O[C@@H]4O[C@H](CO)[C@@H](O)[C@H](O)[C@H]4O)[C@@H]3[C@@]3(CO)O[C@@H]23)[C@@H]1OC(=O)/C=C/c1ccccc1,6.11 µM (active),–
Cc1cccc(-c2[nH]ncc2-c2ccnc3ccccc23)n1,16.4 µM (active),–
C[C@@H]1O[C@@H](O[C@H]2CC[C@@]3(C)C(CC[C@]4(C)C3CC=C3[C@@H]5CC(C)(C)CC[C@]5(C(=O)O[C@@H]5O[C@H](CO)[C@@H](O)[C@H](O)[C@H]5O)CC[C@]34C)[C@]2(C)CO)[C@H](O)[C@H](O[C@@H]2O[C@H](CO)[C@@H](O)[C@H](O)[C@H]2O)[C@H]1O (stereo partly specified),3.9 µM (active),–
CC1(C)CCCC2(C)C3=C(C(=O)OC3O)C(O)CC12 (stereo unspecified),–,93.6% (inactive)
CO[C@H]1O[C@@H]2O[C@@]3(C)CCC4[C@H](C)CCC([C@H]1C)[C@]42OO3 (stereo partly specified),2.91 µM (active),–

# Source: PubChem BioAssay (NCATS)
